Several values for one entry are separate records, joined by “and”; a condition that tells them apart may be missing. Equal entries are not always repeated. The whole screen tested about 5,500 compounds, of which about 2,000 (36%) were called active. Not shown: some 18% with an inconclusive outcome. Cut-off read from the data, not from the text of the source: active = normalized growth mostly below about 0.91 (no sharp cut-off); inconclusive = no clear call, values can overlap the other calls; inactive = mostly above about 0.92. This is one part of the list. A structure can be active in one record and inactive in another.
Assay: chemical genetic growth profiling, strain panel (AID 1159580);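 note: tested at 20 µM; growth read once vehicle control cultures reached saturation at 30 °C; 1 = growth at the plate median or of vehicle wells; lower values mean less growth of the strain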
Settings: growth OD

Measured: normalized growth

O=c1cc(-c2ccccc2)oc2cc(O)cc(O)c12
0.915 (inactive) and 0.802 (active): S. cerevisiae deletion strains, locus YOR106W, strain vam3, stronger effect = lower value
0.962 (inactive) and 0.886 (active): S. cerevisiae deletion strains, locus YPL240C, strain hsp82, stronger effect = lower value
0.946 (inactive) and 0.903 (active): S. cerevisiae deletion strains, locus YLR342W, strain FKS1, stronger effect = lower value
0.936 (inactive) and 0.919 (active): S. cerevisiae deletion strains, locus YLL026W, stronger effect = lower value
0.957 (inactive) and 0.875 (active): S. cerevisiae deletion strains, locus YOR070C, strain gyp1, stronger effect = lower value
0.946 (inactive) and 0.915 (active): S. cerevisiae deletion strains, locus YLL041C, strain sdh2, stronger effect = lower value
0.97 (inactive) and 0.818 (active): S. cerevisiae deletion strains, locus YNL248C, strain rpa49, stronger effect = lower value
0.924 (inactive) and 0.838 (active): S. cerevisiae deletion strains, locus YLR258W, strain gsy2, stronger effect = lower value
0.97 (inactive) and 0.877 (active): S. cerevisiae deletion strains, locus YNL322C, strain KRE1 (second series), stronger effect = lower value
0.944 (inactive) and 0.828 (active): S. cerevisiae deletion strains, locus YLR221C, strain rsa3, stronger effect = lower value
0.943 (inactive) and 0.912 (active): S. cerevisiae deletion strains, locus YKR091W, strain srl3, stronger effect = lower value
active: S. cerevisiae deletion strains, locus YKL009W, strain mrt4, stronger effect = lower value 0.667 | S. cerevisiae deletion strains, locus YKL085W, strain MDH1 (second series), stronger effect = lower value 0.888 | S. cerevisiae deletion strains, locus YKL085W, strain MDH1, stronger effect = lower value 0.888 | S. cerevisiae deletion strains, locus YKR001C, strain vps1, stronger effect = lower value 0.813 | S. cerevisiae deletion strains, locus YLR113W, strain HOG1, stronger effect = lower value 0.831 | S. cerevisiae deletion strains, locus YLR262C, strain YPT6 (second series), stronger effect = lower value 0.677 and 0.514 | S. cerevisiae deletion strains, locus YLR268W, strain sec22, stronger effect = lower value 0.837 | S. cerevisiae deletion strains, locus YLR320W, strain mms22, stronger effect = lower value 0.837 and 0.73 | S. cerevisiae deletion strains, locus YLR418C, strain cdc73, stronger effect = lower value 0.761 | S. cerevisiae deletion strains, locus YML032C, strain rad52, stronger effect = lower value 0.87 | S. cerevisiae deletion strains, locus YMR058W, strain fet3, stronger effect = lower value 0.893 and 0.653 | S. cerevisiae deletion strains, locus YMR205C, strain PFK2, stronger effect = lower value 0.87 and 0.693 | S. cerevisiae deletion strains, locus YMR307W, strain GAS1, stronger effect = lower value 0.551 | S. cerevisiae deletion strains, locus YNL071W, strain lat1, stronger effect = lower value 0.891 and 0.727 | S. cerevisiae deletion strains, locus YNL233W, strain BNI4, stronger effect = lower value 0.869 | S. cerevisiae deletion strains, locus YNL271C, strain bni1, stronger effect = lower value 0.904 | S. cerevisiae deletion strains, locus YNL298W, strain CLA4, stronger effect = lower value 0.893 | S. cerevisiae deletion strains, locus YNL307C, strain MCK1, stronger effect = lower value 0.834 | S. cerevisiae deletion strains, locus YOL147C, strain pex11, stronger effect = lower value 0.929 | S. cerevisiae deletion strains, locus YOR144C, strain elg1, stronger effect = lower value 0.932 | S. cerevisiae deletion strains, locus YOR184W, strain ser1, stronger effect = lower value 0.761 | S. cerevisiae deletion strains, locus YOR270C, strain vph1, stronger effect = lower value 0.746 and 0.518 | S. cerevisiae deletion strains, locus YPL051W, strain arl3, stronger effect = lower value 0.905 and 0.701 | S. cerevisiae deletion strains, locus YPR163C, strain tif3, stronger effect = lower value 0.883
0.926 (inactive) and 0.776 (active): S. cerevisiae deletion strains, locus YPL078C, strain atp4, stronger effect = lower value
0.912 (inactive) and 0.807 (active): S. cerevisiae deletion strains, locus YOR083W, strain WHI5, stronger effect = lower value
0.943 (inactive) and 0.867 (active): S. cerevisiae deletion strains, locus YLR027C, strain aat2, stronger effect = lower value
0.94 (inactive) and 0.912 (active): S. cerevisiae deletion strains, locus YKR026C, strain gcn3, stronger effect = lower value
0.908 (inactive) and 0.809 (active): S. cerevisiae deletion strains, locus YKL160W, strain elf1, stronger effect = lower value
inactive: S. cerevisiae deletion strains, locus YJR075W, strain HOC1, stronger effect = lower value 0.924 | S. cerevisiae deletion strains, locus YKL068W, stronger effect = lower value 0.943 | S. cerevisiae deletion strains, locus YKL190W, strain CNB1, stronger effect = lower value 0.941 | S. cerevisiae deletion strains, locus YLL001W, strain dnm1, stronger effect = lower value 0.94 and 0.905 | S. cerevisiae deletion strains, locus YLR039C, strain RIC1, stronger effect = lower value 0.715 | S. cerevisiae deletion strains, locus YLR058C, strain SHM2, stronger effect = lower value 0.965 | S. cerevisiae deletion strains, locus YLR102C, strain apc9, stronger effect = lower value 0.947 | S. cerevisiae deletion strains, locus YLR262C, strain YPT6, stronger effect = lower value 0.684 | S. cerevisiae deletion strains, locus YLR330W, strain CHS5, stronger effect = lower value 0.972 | S. cerevisiae deletion strains, locus YLR342W, strain FKS1 (second series), stronger effect = lower value 0.862 | S. cerevisiae deletion strains, locus YLR370C, strain arc18, stronger effect = lower value 0.958 and 0.933 | S. cerevisiae deletion strains, locus YLR371W, strain rom2, stronger effect = lower value 0.951 | S. cerevisiae deletion strains, locus YLR384C, strain iki3, stronger effect = lower value 0.938 and 0.931 | S. cerevisiae deletion strains, locus YML016C, strain PPZ1, stronger effect = lower value 0.985 | S. cerevisiae deletion strains, locus YML120C, strain ndi1, stronger effect = lower value 0.944 and 0.942 | S. cerevisiae deletion strains, locus YML124C, strain tub3, stronger effect = lower value 0.952 | S. cerevisiae deletion strains, locus YMR078C, strain ctf18, stronger effect = lower value 0.928 | S. cerevisiae deletion strains, locus YMR125W, strain sto1, stronger effect = lower value 0.929 and 0.907 | S. cerevisiae deletion strains, locus YMR129W, stronger effect = lower value 0.94 | S. cerevisiae deletion strains, locus YMR223W, strain ubp8, stronger effect = lower value 0.906 | S. cerevisiae deletion strains, locus YMR263W, strain SAP30, stronger effect = lower value 0.927 | S. cerevisiae deletion strains, locus YNL067W, strain RPL9B, stronger effect = lower value 0.898 | S. cerevisiae deletion strains, locus YNL128W, strain TEP1, stronger effect = lower value 0.972 | S. cerevisiae deletion strains, locus YNL153C, strain GIM3, stronger effect = lower value 0.931 | S. cerevisiae deletion strains, locus YNL183C, strain NPR1, stronger effect = lower value 0.894 | S. cerevisiae deletion strains, locus YNL250W, strain rad50, stronger effect = lower value 0.925 | S. cerevisiae deletion strains, locus YNL322C, strain KRE1, stronger effect = lower value 0.978 | S. cerevisiae deletion strains, locus YNR049C, strain mso1, stronger effect = lower value 0.966 and 0.944 | S. cerevisiae deletion strains, locus YNR052C, strain pop2, stronger effect = lower value 0.944 | S. cerevisiae deletion strains, locus YOL006C, strain TOP1, stronger effect = lower value 0.686 | S. cerevisiae deletion strains, locus YOL012C, strain htz1 0.62 | S. cerevisiae deletion strains, locus YOR001W, strain rrp6, stronger effect = lower value 0.941 and 0.903 | S. cerevisiae deletion strains, locus YOR061W, strain CKA2, stronger effect = lower value 0.98 | S. cerevisiae deletion strains, locus YOR069W, strain VPS5, stronger effect = lower value 0.988 | S. cerevisiae deletion strains, locus YOR080W, strain dia2, stronger effect = lower value 0.97 and 0.934 | S. cerevisiae deletion strains, locus YOR136W, strain idh2, stronger effect = lower value 0.968 | S. cerevisiae deletion strains, locus YOR231W, strain MKK1, stronger effect = lower value 0.905 | S. cerevisiae deletion strains, locus YOR265W, strain rbl2, stronger effect = lower value 0.947 and 1.01 | S. cerevisiae deletion strains, locus YOR316C, strain cot1, stronger effect = lower value 0.945 | S. cerevisiae deletion strains, locus YPL055C, strain LGE1, stronger effect = lower value 0.91 | S. cerevisiae deletion strains, locus YPL106C, strain sse1, stronger effect = lower value 0.911 and 0.879 | S. cerevisiae deletion strains, locus YPL241C, strain CIN2, stronger effect = lower value 0.985 | S. cerevisiae deletion strains, locus YPL256C, strain CLN2, stronger effect = lower value 0.891 | S. cerevisiae deletion strains, locus YPR119W, strain clb2, stronger effect = lower value 0.937 | S. cerevisiae deletion strains, locus YPR141C, strain kar3, stronger effect = lower value 0.942 | S. cerevisiae deletion strains, locus YPR167C, strain met16, stronger effect = lower value 0.947 | S. cerevisiae deletion strains, strain wtn01, stronger effect = lower value 0.912 | S. cerevisiae strains, strain wild type, stronger effect = lower value 0.956
0.934 (inactive) and 0.871 (active): S. cerevisiae deletion strains, locus YMR231W, strain pep5, stronger effect = lower value
0.901 (inactive) and 0.85 (active): S. cerevisiae deletion strains, locus YOR290C, strain snf2, stronger effect = lower value
0.882 (inactive) and 0.838 (active): S. cerevisiae deletion strains, locus YLR357W, strain rsc2, stronger effect = lower value
0.954 (inactive) and 0.871 (active): S. cerevisiae deletion strains, locus YNL209W, strain ssb2, stronger effect = lower value

Source: PubChem BioAssay AID1159580 (chemical genetic matrix, 2015)
